# Activity calls are given as the source filed them. How the source made its calls: active means hit-call score of the fitted dose curve at least 0.9, where 1 is the maximum; inactive means score below 0.9.
# Assay: ATG_NF_kB_CIS: Attagene CIS-FACTORIAL HepG2 Assay for human Nuclear Factor Kappa B (NF-kB) (AID 2282991)
# Conditions: HepG2 Attagene cis-factorial NF-kB reporter mRNA; actives raise or lower the signal
# Procedure: ATG_CIS is a cell-based, multiplexed-readout assay that uses HepG2, a human liver cell line, with measurements taken at 24 hours after chemical dosing in a 24-well plate.ATG_NF_kB_CIS is one of 52 assay component(s) measured or calculated from the ATG_CIS assay. It is designed to make measurements of mRNA induction, a form of inducible reporter, as detected with fluorescence intensity signals by Reverse transcription polymerase chain reaction (RT-PCR) and Capillary electrophoresis technology.Data from the assay component ATG_NF_kB_CIS was analyzed into 1 assay endpoint. This assay endpoint, ATG_NF_kB_CIS, was analyzed with bidirectional fitting relative to DMSO as the negative control and baseline of activity. Using a type of inducible reporter, measures of mRNA for gain or loss-of-signal activity can be used to understand the reporter gene at the transcription factor-level as they relate to the gene NFKB1. Furthermore, this assay endpoint can be referred to as a primary readout, because this assay has produced multiple assay endpoints where this one serves a reporter gene function. To generalize the intended target to other relatable targets, this assay endpoint is annotated to the dna binding intended target family, where the subfamily is NF-kappa B.
# Human liver HepG2 cells are transiently transfected with multiple reporter transcription units (MRTUs) in 6-well plates using FuGene 6 reagent (Roche; 3 ml FuGene/1 mg DNA). The MRTU constructs are regulated by a cis-regulating element (promoter). […] A major difference between the CIS and TRANS system is that in CIS activities of endogenous TFs are measured, whereas the TRANS assay evaluates changes in activities of exogenous, chimeric NR-Gal4 proteins. […] At the end of 24 hour incubation, total RNA was isolated using TriZol reagent (Invitrogen). The isolated RNA is then reverse-transcribed using oligo(dT) primer and Mo-MLV reverse transcriptase (Invitrogen) with DNAse I (Ambion) treatment for 30 min. The one-tenth of the produced cDNA was amplified by PCR using Taq DNA polymerase (Invitrogen) and two reporter sequence-specific primers. The PCR products were fluorescently labeled by primer extension with 6-arboxyfluorescein (6-FAM) 5'-labeled reporter sequence-specific primer (2 min at 95 C, 20 s at 68 C and 10 min at 72 C) and these products were digested with 5U of HpaI (New England Biolabs) for 2h at 37 C. The fragments were purified using Qiaquick PCR columns (Qiagen), analyzed on an ABI 3130xL genetic analyzer (Applied Biosystems) with peak positions identified by using a set of X-rhodamine (ROX)-labeled MapMarker1000 molecular weight standards (BioVentures). The raw capillary electrophoresis data was processed using Attagraph software (Attagene).
SMILES,outcome,AC50
O=C(NC(=O)c1c(F)cccc1F)Nc1cc(Cl)c(F)c(Cl)c1F,inactive,–
CN(C)[C@@H]1C(=O)C(C(N)=O)=C(O)[C@@]2(O)C(=O)C3=C(O)c4c(O)ccc(Cl)c4[C@@](C)(O)[C@H]3C[C@@H]12,inactive,–
O=S1(=O)OC(c2cc(Br)c(O)c(Br)c2)(c2cc(Br)c(O)c(Br)c2)c2ccccc21,–,93 µM (active)
O=C1C[C@@H]2OCC=C3CN4CC[C@]56c7ccccc7N1[C@H]5[C@H]2[C@H]3C[C@H]46,inactive,–
C=CCCl,inactive,–
CN(N=O)C(N)=O,inactive,–
COC(F)(C(F)(F)C(F)(F)F)C(F)(C(F)(F)F)C(F)(F)F (stereo not given),inactive,–
C[C@]12CC[C@@H](O)C[C@@H]1CC[C@@H]1[C@@H]2CC[C@]2(C)C(=O)CC[C@@H]12,inactive,–
CC1(C)COP(Oc2ccccc2)OC1,inactive,–
FC(F)OCC(F)(F)C(F)(F)F,inactive,–
BrCC(Br)c1ccccc1 (stereo not given),inactive,–
CCC[CH2][Sn]([CH2]CCC)([CH2]CCC)[CH2]CCC,–,11.1 µM (active)
Clc1cccc(Cl)c1,inactive,–
CCOc1ccc(N)cc1,inactive,–
COC(=O)c1cc(Oc2ccc(Cl)cc2Cl)ccc1[N+](=O)[O-],inactive,–
O=[N+]([O-])c1ccc(Nc2ccccc2)cc1,inactive,–
Oc1cc(Cl)c(Cl)cc1Cl,inactive,–
C=CCOC(F)(C(F)(F)F)C(F)(F)F,inactive,–
Oc1ccc(Cc2ccc(O)cc2)cc1,inactive,–
Nc1nc(=S)[nH][nH]1,inactive,–

SMILES,outcome,AC50
Nc1c(Oc2ccccc2)cc(O)c2c1C(=O)c1ccccc1C2=O,inactive,–
c1cc[c]([Sb]([c]2ccccc2)[c]2ccccc2)cc1,inactive,–
CC[N+](CC)(CC)CC,inactive,–
CCCCOP(=O)(CCCC)OCCCC,inactive,–
CCN(N=O)C(N)=O,inactive,–
Cc1cccc(OP(=O)(Oc2cccc(C)c2)Oc2cccc(C)c2)c1,inactive,–
CCOC(=O)CC(=O)CCl,–,56.8 µM (active)
CC1(C)[C@H](C(=O)O[C@H](C#N)c2cccc(Oc3ccccc3)c2)[C@@H]1/C=C(\Cl)C(F)(F)F,inactive,–
c1ccc2c(c1)Oc1ccccc1O2,inactive,–
O=C(Cc1ccccc1)OCCc1ccccc1,inactive,–
C[C@H]1C(=O)O[C@@H]2CCN3CC=C(COC(=O)[C@](C)(O)[C@]1(C)O)[C@H]23,inactive,–
O=S(=O)(C(Cl)(Cl)Cl)C(Cl)(Cl)Cl,–,15.6 µM (active)
OC(Cc1ccccc1Cl)(Cn1[nH]cnc1=S)C1(Cl)CC1 (stereo not given),inactive,–
CC(C)(C1CCC(O)CC1)C1CCC(O)CC1 (stereo not given),inactive,–
Cc1cccc(C)c1NC(=O)CN1CCCC1=O,inactive,–
O=C/C(Cl)=C(/Cl)C(=O)O,–,35.2 µM (active)
CCNc1nc(NCC)nc(SC)n1,inactive,–
Clc1ccc(C(Cl)(Cl)Cl)cn1,inactive,–
CCCCCCCCCCCCBr,inactive,–
Brc1c(Br)c(Br)c(Oc2c(Br)c(Br)c(Br)c(Br)c2Br)c(Br)c1Br,inactive,–

# — PubChem BioAssay (EPA / NIEHS)
